{
  "source": "ChEMBL document CHEMBL1961873",
  "about": "“Compounds: GSK PKIS; Assays: Nanosyn kinase panel” (2012)",
  "data": [
    {"target": "Serine/threonine-protein kinase PAK 2 (Homo sapiens) (UniProt Q13177)", "sequence (Q13177 whole entry)": "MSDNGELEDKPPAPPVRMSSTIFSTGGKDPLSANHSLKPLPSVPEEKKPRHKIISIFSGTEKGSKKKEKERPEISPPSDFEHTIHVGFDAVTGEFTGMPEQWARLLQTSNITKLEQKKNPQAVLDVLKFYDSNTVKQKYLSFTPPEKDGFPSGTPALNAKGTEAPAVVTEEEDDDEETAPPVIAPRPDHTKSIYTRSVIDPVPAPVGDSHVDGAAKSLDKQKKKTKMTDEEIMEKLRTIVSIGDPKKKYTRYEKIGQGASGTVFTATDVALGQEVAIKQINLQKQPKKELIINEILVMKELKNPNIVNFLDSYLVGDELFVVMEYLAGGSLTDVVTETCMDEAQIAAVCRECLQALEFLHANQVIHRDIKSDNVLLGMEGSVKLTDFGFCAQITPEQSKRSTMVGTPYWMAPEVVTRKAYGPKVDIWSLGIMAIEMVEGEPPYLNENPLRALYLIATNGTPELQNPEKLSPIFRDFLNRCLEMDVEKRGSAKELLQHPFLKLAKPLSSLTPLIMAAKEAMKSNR", "conditions": "at 1 µM", "units": {"inhibition": "%"}, "values": [
      {"smiles": "NS(=O)(=O)c1ccc(N/C=C2\\C(=O)Nc3ccc4ncsc4c32)cc1", "inhibition": 2.66},
      {"smiles": "CCn1c(-c2nonc2N)nc2c(C#CCN)ncc(OCCCN)c21", "inhibition": -1.34},
      {"smiles": "COc1cc(C=NNc2ncnc3c2cnn3Cc2ccccc2)ccc1O", "inhibition": -0.63},
      {"smiles": "Fc1ccc(-c2ncn(C3CCNCC3)c2-c2ccnc(Oc3ccccc3)n2)cc1", "inhibition": 1.48},
      {"smiles": "COc1cccc(COc2cc(-n3cnc4ccccc43)sc2C(N)=O)c1", "inhibition": 0.1},
      {"smiles": "Nc1nonc1-c1nc2cnccc2n1C1CCCCC1", "inhibition": -1.54},
      {"smiles": "COc1cc2c(cc1Nc1nc(Nc3ccsc3C(N)=O)c3cc[nH]c3n1)N(C(=O)CN(C)C)CCC2", "inhibition": 2.11},
      {"smiles": "NS(=O)(=O)c1ccc(-c2ccc3c(NC(=O)C4CC4)n[nH]c3c2)cc1", "inhibition": 2.07},
      {"smiles": "COc1cccc(-n2ncc3c(N/N=C/c4ccncc4)ncnc32)c1", "inhibition": 2.37},
      {"smiles": "Cc1cc(-c2ccco2)cc(C)c1/C=C/c1cncc(-c2nn[nH]n2)c1", "inhibition": -0.44},
      {"smiles": "CCn1c(-c2nonc2N)nc2c(C#CC(C)(C)O)ncc(OCC3CCNCC3)c21", "inhibition": 12.7},
      {"smiles": "NC(=O)c1sc(-n2cnc3cc(C(F)(F)F)ccc32)cc1OCc1ccccc1Br", "inhibition": -1.57},
      {"smiles": "CCn1c(-c2nonc2N)nc2c(C#CC(C)(C)O)nc(O[C@@H](CN)c3ccccc3)cc21", "inhibition": 48.9},
      {"smiles": "CCn1c(-c2nonc2N)nc2c(C#CC(C)(C)O)ncc(OC[C@@H]3CCCN3)c21", "inhibition": 16.6}
    ]},
    {"target": "Serine/threonine-protein kinase PAK 3 (Homo sapiens) (UniProt O75914)", "sequence (O75914 whole entry, looked up)": "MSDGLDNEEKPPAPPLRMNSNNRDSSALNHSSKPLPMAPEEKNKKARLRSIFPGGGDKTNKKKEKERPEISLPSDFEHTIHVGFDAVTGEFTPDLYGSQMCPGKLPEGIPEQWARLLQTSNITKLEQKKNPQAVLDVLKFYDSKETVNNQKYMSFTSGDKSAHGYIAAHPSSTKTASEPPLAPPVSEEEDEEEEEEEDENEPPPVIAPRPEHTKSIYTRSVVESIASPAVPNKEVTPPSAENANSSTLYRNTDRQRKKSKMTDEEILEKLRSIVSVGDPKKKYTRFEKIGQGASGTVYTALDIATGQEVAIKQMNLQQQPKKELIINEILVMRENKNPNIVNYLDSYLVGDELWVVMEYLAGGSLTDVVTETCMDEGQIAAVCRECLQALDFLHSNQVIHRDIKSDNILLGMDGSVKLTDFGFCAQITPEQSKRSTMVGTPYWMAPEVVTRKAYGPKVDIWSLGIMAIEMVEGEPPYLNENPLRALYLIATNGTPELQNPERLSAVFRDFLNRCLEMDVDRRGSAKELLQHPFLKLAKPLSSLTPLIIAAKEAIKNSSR", "conditions": "at 0.1 µM", "units": {"inhibition": "%"}, "values": [
      {"smiles": "NS(=O)(=O)c1ccc(N/C=C2\\C(=O)Nc3ccc4ncsc4c32)cc1", "inhibition": 5.48},
      {"smiles": "CCn1c(-c2nonc2N)nc2c(C#CCN)ncc(OCCCN)c21", "inhibition": -1.06},
      {"smiles": "COc1cc(C=NNc2ncnc3c2cnn3Cc2ccccc2)ccc1O", "inhibition": -5.99},
      {"smiles": "Fc1ccc(-c2ncn(C3CCNCC3)c2-c2ccnc(Oc3ccccc3)n2)cc1", "inhibition": 1.85},
      {"smiles": "COc1cccc(COc2cc(-n3cnc4ccccc43)sc2C(N)=O)c1", "inhibition": 0.88},
      {"smiles": "Nc1nonc1-c1nc2cnccc2n1C1CCCCC1", "inhibition": -3.57},
      {"smiles": "COc1cc2c(cc1Nc1nc(Nc3ccsc3C(N)=O)c3cc[nH]c3n1)N(C(=O)CN(C)C)CCC2", "inhibition": 3.92},
      {"smiles": "NS(=O)(=O)c1ccc(-c2ccc3c(NC(=O)C4CC4)n[nH]c3c2)cc1", "inhibition": 2.48},
      {"smiles": "COc1cccc(-n2ncc3c(N/N=C/c4ccncc4)ncnc32)c1", "inhibition": 5.73},
      {"smiles": "Cc1cc(-c2ccco2)cc(C)c1/C=C/c1cncc(-c2nn[nH]n2)c1", "inhibition": 0.76},
      {"smiles": "CCn1c(-c2nonc2N)nc2c(C#CC(C)(C)O)ncc(OCC3CCNCC3)c21", "inhibition": 5.37},
      {"smiles": "NC(=O)c1sc(-n2cnc3cc(C(F)(F)F)ccc32)cc1OCc1ccccc1Br", "inhibition": 1.59},
      {"smiles": "CCn1c(-c2nonc2N)nc2c(C#CC(C)(C)O)nc(O[C@@H](CN)c3ccccc3)cc21", "inhibition": -0.59},
      {"smiles": "CCn1c(-c2nonc2N)nc2c(C#CC(C)(C)O)ncc(OC[C@@H]3CCCN3)c21", "inhibition": 0.61}
    ]},
    {"target": "Serine/threonine-protein kinase PAK 3 (Homo sapiens) (UniProt O75914)", "conditions": "at 1 µM", "units": {"inhibition": "%"}, "values": [
      {"smiles": "NS(=O)(=O)c1ccc(N/C=C2\\C(=O)Nc3ccc4ncsc4c32)cc1", "inhibition": 5.62},
      {"smiles": "CCn1c(-c2nonc2N)nc2c(C#CCN)ncc(OCCCN)c21", "inhibition": -0.65},
      {"smiles": "COc1cc(C=NNc2ncnc3c2cnn3Cc2ccccc2)ccc1O", "inhibition": -4.57},
      {"smiles": "Fc1ccc(-c2ncn(C3CCNCC3)c2-c2ccnc(Oc3ccccc3)n2)cc1", "inhibition": 3.31},
      {"smiles": "COc1cccc(COc2cc(-n3cnc4ccccc43)sc2C(N)=O)c1", "inhibition": 1.18},
      {"smiles": "Nc1nonc1-c1nc2cnccc2n1C1CCCCC1", "inhibition": -2.19},
      {"smiles": "COc1cc2c(cc1Nc1nc(Nc3ccsc3C(N)=O)c3cc[nH]c3n1)N(C(=O)CN(C)C)CCC2", "inhibition": 7.24},
      {"smiles": "NS(=O)(=O)c1ccc(-c2ccc3c(NC(=O)C4CC4)n[nH]c3c2)cc1", "inhibition": 4.17},
      {"smiles": "COc1cccc(-n2ncc3c(N/N=C/c4ccncc4)ncnc32)c1", "inhibition": 5.78},
      {"smiles": "Cc1cc(-c2ccco2)cc(C)c1/C=C/c1cncc(-c2nn[nH]n2)c1", "inhibition": 0.92},
      {"smiles": "CCn1c(-c2nonc2N)nc2c(C#CC(C)(C)O)ncc(OCC3CCNCC3)c21", "inhibition": 7.15},
      {"smiles": "NC(=O)c1sc(-n2cnc3cc(C(F)(F)F)ccc32)cc1OCc1ccccc1Br", "inhibition": 0.61},
      {"smiles": "CCn1c(-c2nonc2N)nc2c(C#CC(C)(C)O)nc(O[C@@H](CN)c3ccccc3)cc21", "inhibition": 15.6},
      {"smiles": "CCn1c(-c2nonc2N)nc2c(C#CC(C)(C)O)ncc(OC[C@@H]3CCCN3)c21", "inhibition": 4.06}
    ]},
    {"target": "Serine/threonine-protein kinase PAK 5 (Homo sapiens) (UniProt Q9P286)", "sequence (Q9P286 whole entry, looked up)": "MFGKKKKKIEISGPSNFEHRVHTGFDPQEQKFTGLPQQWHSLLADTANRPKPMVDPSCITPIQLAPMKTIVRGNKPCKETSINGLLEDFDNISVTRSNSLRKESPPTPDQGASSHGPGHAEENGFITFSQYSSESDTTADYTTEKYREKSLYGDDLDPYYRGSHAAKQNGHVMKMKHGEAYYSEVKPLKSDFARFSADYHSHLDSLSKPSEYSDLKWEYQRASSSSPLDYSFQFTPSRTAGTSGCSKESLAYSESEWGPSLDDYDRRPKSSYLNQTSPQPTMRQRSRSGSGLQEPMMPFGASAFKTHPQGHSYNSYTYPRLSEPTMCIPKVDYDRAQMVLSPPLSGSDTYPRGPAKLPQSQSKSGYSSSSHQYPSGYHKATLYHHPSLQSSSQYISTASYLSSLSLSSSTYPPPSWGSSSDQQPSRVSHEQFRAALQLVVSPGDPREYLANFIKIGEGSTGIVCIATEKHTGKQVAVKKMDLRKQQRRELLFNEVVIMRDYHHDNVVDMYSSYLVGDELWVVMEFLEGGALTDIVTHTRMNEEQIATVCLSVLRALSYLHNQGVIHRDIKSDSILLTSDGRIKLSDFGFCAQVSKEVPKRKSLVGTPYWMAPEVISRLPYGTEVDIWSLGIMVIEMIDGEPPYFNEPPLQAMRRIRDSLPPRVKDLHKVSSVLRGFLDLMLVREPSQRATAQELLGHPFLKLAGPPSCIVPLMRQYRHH", "conditions": "at 0.1 µM", "units": {"inhibition": "%"}, "values": [
      {"smiles": "NS(=O)(=O)c1ccc(N/C=C2\\C(=O)Nc3ccc4ncsc4c32)cc1", "inhibition": 2.66},
      {"smiles": "CCn1c(-c2nonc2N)nc2c(C#CCN)ncc(OCCCN)c21", "inhibition": 3.08},
      {"smiles": "Fc1ccc(-c2ncn(C3CCNCC3)c2-c2ccnc(Oc3ccccc3)n2)cc1", "inhibition": 2.66},
      {"smiles": "COc1cccc(COc2cc(-n3cnc4ccccc43)sc2C(N)=O)c1", "inhibition": -2.95},
      {"smiles": "Nc1nonc1-c1nc2cnccc2n1C1CCCCC1", "inhibition": -7.66},
      {"smiles": "COc1cc2c(cc1Nc1nc(Nc3ccsc3C(N)=O)c3cc[nH]c3n1)N(C(=O)CN(C)C)CCC2", "inhibition": -1},
      {"smiles": "NS(=O)(=O)c1ccc(-c2ccc3c(NC(=O)C4CC4)n[nH]c3c2)cc1", "inhibition": 1.07},
      {"smiles": "COc1cccc(-n2ncc3c(N/N=C/c4ccncc4)ncnc32)c1", "inhibition": 0.19},
      {"smiles": "Cc1cc(-c2ccco2)cc(C)c1/C=C/c1cncc(-c2nn[nH]n2)c1", "inhibition": -7.1},
      {"smiles": "CCn1c(-c2nonc2N)nc2c(C#CC(C)(C)O)ncc(OCC3CCNCC3)c21", "inhibition": 48.8},
      {"smiles": "NC(=O)c1sc(-n2cnc3cc(C(F)(F)F)ccc32)cc1OCc1ccccc1Br", "inhibition": 1.54},
      {"smiles": "CCn1c(-c2nonc2N)nc2c(C#CC(C)(C)O)nc(O[C@@H](CN)c3ccccc3)cc21", "inhibition": 49.1},
      {"smiles": "CCn1c(-c2nonc2N)nc2c(C#CC(C)(C)O)ncc(OC[C@@H]3CCCN3)c21", "inhibition": 12.6}
    ]}
  ]
}
